Sampled rows, rich in hits. Any-hit rate of the full collection: about 9.3%.
ELG1 genotoxic: genotoxicity induction in ELG1-luciferase HEK293T cells; HEK293T ELG1-luciferase reporter, luminescence, 16 h; Potency, µM (doses to about 46 µM), actives largely listed as activators; hit rate 1.3% among 330,000; AID 504466; note: nearly all actives have a fitted effect of over 60% in size
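Cells (2,000/well) expressing the ELG1-luciferase fusion are dosed by pin tool and kept 16 hr at 37 °C, 5% CO2. Signal comes from ONE-Glo luciferase reagent after 30 min at room temperature.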
NPC1 promoter act: activates the NPC1 promoter; Huh7 NPC1 promoter luciferase reporter, 24 h; Potency, µM (doses to about 9.22 µM), usual class: activators; hit rate 2.4% among 320,000; note: nearly all actives have a fitted effect of over 60% in size
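Readout is luciferase luminescence, reflecting NPC1 promoter activation in stably transfected Huh7 cells after 24 h compound exposure at 37 °C in reduced-serum medium with 10% FBS.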
ELG1 DNA repair: blocks ELG1-dependent DNA repair in HEK293T cells; AID 504467; HEK293T ELG1-luciferase reporter, luminescence, 16 h; DNA damage induced by 5-fluorouridine; hit rate 2.3% among 330,000; Potency, µM (top dose mostly 46.1 µM), most hits filed as inhibitors; note: nearly all actives have a fitted effect of over 55% in size
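Luminescence from the luciferase reporter, measured 30 min after ONE-Glo reagent at room temperature, was the read-out. Beforehand, 2,000 cells per well were exposed for 16 hr at 37 °C to 5-fluorouridine together with compound or vehicle.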
FLuc modulator: inhibits or activates purified firefly luciferase, miR-21 counter-screen. hit rate 6.9% among 360,000. AID 588342. P08659. Potency, µM (highest dose often 57.5 µM), usual class: inhibitors. purified FLuc, Km substrates, luminescence inhibition; note: nearly all actives have a fitted effect of over 55% in size
Target sequence (P08659 whole entry, looked up): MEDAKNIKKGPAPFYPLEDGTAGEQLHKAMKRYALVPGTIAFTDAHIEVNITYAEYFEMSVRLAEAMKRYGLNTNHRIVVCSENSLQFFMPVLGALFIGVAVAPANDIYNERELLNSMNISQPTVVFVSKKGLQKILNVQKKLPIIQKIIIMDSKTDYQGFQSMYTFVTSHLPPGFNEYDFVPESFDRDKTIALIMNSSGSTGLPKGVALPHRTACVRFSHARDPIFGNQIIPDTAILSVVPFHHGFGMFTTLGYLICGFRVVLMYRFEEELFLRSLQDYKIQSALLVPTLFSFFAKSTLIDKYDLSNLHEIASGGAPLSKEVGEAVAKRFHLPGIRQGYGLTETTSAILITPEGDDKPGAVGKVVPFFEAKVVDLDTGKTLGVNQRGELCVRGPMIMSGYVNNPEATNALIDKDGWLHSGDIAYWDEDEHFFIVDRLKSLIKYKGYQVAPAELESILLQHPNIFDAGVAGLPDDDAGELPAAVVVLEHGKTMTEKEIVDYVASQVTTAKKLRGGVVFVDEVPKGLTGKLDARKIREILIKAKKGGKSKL
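Purified P. pyralis luciferase (10nM final) with 10uM D-luciferin and 10uM ATP (Km levels) in 50mM Tris acetate pH 7.5, 10mM Mg acetate, 0.01% Tween-20, 0.05% BSA; qHTS 6-point titration, ~60 µM downward; luminescence read.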
Rab9 prom act: activators of Rab9 promoter; Huh7 Rab9 promoter-luciferase reporter, luminescence, 24 h; Potency, µM (titrated, usually from 9.22 µM), most hits filed as activators; hit rate 2.8% among 320,000; note: nearly all actives have a fitted effect of over 60% in size
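Rab9 promoter-driven luciferase in stably transfected Huh7 cells; 1500 cells/well rested 2 h, exposed to compound in DMSO for 24 h at 37 °C, 5% CO2. Luminescence read 10 min after adding luciferase reagent at ambient temperature.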
SMN2 splice up: increases expression of the SMN2 splice variant | HEK293 SMN2-luciferase splicing reporter, luminescence, 30-36 h | Potency, µM (top dose mostly 46.1 µM), usual class: activators | hit rate 2.8% among 210,000; note: nearly all actives have a fitted effect of over 55% in size
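qHTS luciferase splicing reporter: luminescence rises when SMN2 exon 7 is included in transfected HEK293 cells. Compound exposure lasted 30-36 h at 37C, with 4.5 mM final sodium butyrate as control, followed by a ONE-Glo read.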
Hits are given with their value; n = inactive; u = inconclusive; x = no result given; [ ] = remark or other dose. Calls come from the whole dose curve; as a rule, active = well fitted curve in the direction sought with a large enough effect; inconclusive = small, poorly fitted or top-dose-only effect, or another doubt; inactive = no such curve, though single readings can be large; an effect the other way counts as inactive or inconclusive.

SMILES | ELG1 genotoxic | NPC1 promoter act | ELG1 DNA repair | FLuc modulator | Rab9 prom act | SMN2 splice up
Cc1ccc(C(=O)Nc2cccc(-c3nc4ccccc4o3)c2)c(Cl)c1 | x | x | x | u | x | n
CCCCCCCNC(=O)C1(CC2CC(c3cccc(Br)c3)=NO2)CCN(C(=O)CCCCCBr)CC1 (centres undefined) | n | n | u | n | n | x
CS(=O)(=O)c1ccc2nc(NC(=O)CN3C(=O)C4CC=CCC4C3=O)sc2c1 (centres undefined) | n | n | n | u | n | n
CNc1ncc(C(=O)c2ccc(-c3ccccc3)cc2)s1 | u | 2µM | u | 3.01µM | 2.51µM | x
COc1ccc(O)c(/C=N/NC(=S)Nc2cccc(S(=O)(=O)N(C)C)c2)c1 | n | n | u | 11µM | n | n
COc1ccc(NCC(=O)N/N=C/C=C/c2ccccc2[N+](=O)[O-])cc1 | n | n | n | n | n | n
O=C(Nc1cccc([N+](=O)[O-])c1)Nc1ccc2c(c1)CCC2 | n | u | u | u | u | x
CC(=O)c1sc(N/N=C2\CC3CC2C(C)C3(C)C)nc1C (centres undefined) | u | u | u | 13µM | u | x
COc1cccc(C(=O)Nc2sc(C(C)C)cc2C(N)=O)c1OC | n | n | u | 21µM | n | x
COc1ccc(-n2nc3cc(C)c(NC(=O)c4cccnc4)cc3n2)cc1 | u | u | u | 1.1µM | u | n
Cc1ccccc1C1=NC(C(F)(F)F)(C(F)(F)F)c2c(n(C)c(=O)n(C)c2=O)N1 | n | n | u | n | n | n
CC(=O)n1cc(N(C(=O)CCl)c2ccc(C)cc2)c2ccccc21 | n | n | 23µM | n | n | x
COc1cc(C(=O)OCc2ccc(C)cc2)cc(NC(=O)c2cccs2)c1OC | n | n | 21µM | n | n | n
COc1ccc2[nH]c(C(=O)NCc3ccccc3)cc2c1 | n | n | u | n | n | x
CCOC(=O)C1CCCN(S(=O)(=O)Cc2ccccc2Cl)C1 (centres undefined) | n | n | n | n | n | x
CC(=O)Cc1nsc(NC(=O)c2ccc(-c3ccc(Cl)c(C(F)(F)F)c3)o2)n1 | n | n | n | u | n | n
Cc1cc(Nc2ccccc2)nn1C(=O)c1ccc(Cl)cc1 | u | n | u | 9.5µM | n | n
O=C(CS(=O)(=O)Cc1ccccc1)Nc1nc2ccccc2s1 | n | n | n | n | n | n
Cc1nc(=O)c(-c2ccccc2)c(C)n1-c1cccc(/C=C/C(=O)O)c1 | n | n | n | n | n | x
CN(c1ccccc1)S(=O)(=O)c1ccc(C(=O)Nc2nnc(-c3ccco3)o2)cc1 | n | n | 16µM | u | n | n
Cc1ccc2nc(-c3ccc(NC(=O)c4ccco4)cc3)[nH]c2c1 | 2.06µM | 1.58µM | u | 3.01µM | 3.55µM | 7.94µM
COc1ccc2[nH]c(C)c(CCNC(=S)Nc3ccccc3OC)c2c1 | n | n | u | n | n | n
Cc1ccc(C(=O)COc2ccccc2N2C(=O)c3ccccc3C2=O)cc1 | u | u | u | n | u | 20µM
CCN(c1ccccc1)S(=O)(=O)c1ccc(C(=O)Nc2nnc(C3CC3)o2)cc1 | n | n | 10µM | u | n | n
Cc1cc(/C=C2\SC(=S)N(C)C2=O)c(C)n1-c1cccc(O)c1 | u | u | u | 1.1µM | n | x
SMILES | ELG1 genotoxic | NPC1 promoter act | ELG1 DNA repair | FLuc modulator | Rab9 prom act | SMN2 splice up
Cc1ccc(CNc2nc3ccccc3s2)s1 | u | 0.355µM | u | 0.338µM | 0.355µM | 1.26µM
Cc1ccc(NC(=O)/C=C/c2ccccc2)c(Br)c1 | x | x | x | 2.7µM | x | 8.9µM
O=C(NCC1CCCO1)c1ccccc1-c1nc(-c2ccc(Cl)cc2)no1 (centres undefined) | n | n | u | 15µM | n | n
CCOc1ncccc1C(=O)OCC(=O)N1CCN(S(=O)(=O)c2ccc(Cl)cc2)CC1 | n | n | n | n | n | n
O=C(CCNC(=O)c1ccc(Br)cc1)Nc1nccs1 | n | n | n | n | n | n
COc1ccccc1NC(=O)COc1ccc2ccccc2c1 | n | n | u | 15µM | n | x
Cc1ccc(/C=C/C(=O)Nc2ccc(S(=O)(=O)Nc3ncccn3)cc2)cc1 | n | n | n | 9.5µM | n | n
CC(=O)N1CCOc2ccc(S(=O)(=O)NCC3CCC(C(=O)NCCC(C)C)CC3)cc21 (centres undefined) | n[9.26 µM] | n | u | n | n | x
CCCCNc1cnn(-c2ccccc2)c(=O)c1Cl | u | n | u | n | u | u
Nc1ccccc1Nc1nc2ccccc2[nH]1 | n | n | n | u | n | x
CCOc1ccc(-c2nnc(SCc3nnc(-c4ccccc4)o3)n2-c2ccccc2F)cc1 | n | n | u | 27µM | n | n
Cc1ccc(-c2csc3ncn(/N=C/N(C)C)c(=O)c23)o1 | n | n | n | n | n | n
O=C(Nc1nc2ccccc2[nH]1)c1ccc(Cl)c([N+](=O)[O-])c1 | u | n | u | u | n | 13µM
O=[N+]([O-])c1cccnc1N1CCN(Cc2ccc3c(c2)OCO3)CC1 | n | n | n | n | n | x
